According to article PMC9574860, “Chemical Toolkit for PARK7: Potent, Selective, and High-Throughput” (Journal of Medicinal Chemistry, 2022):
About 400 (5.1%) of roughly 7,900 compounds showed an effect of 50% or more. The entries come from a sample that favours strong results as a whole.

What follows are molecules tested against Parkinson's disease protein 7 (PARK7/DJ1) (human, UniProt Q99497) (assay: primary screen, percent inhibition; read as competition with a fluorescent probe by fluorescence polarization; higher = more effect of the substance). Conditions: 100 µM.
Sequence of Parkinson's disease protein 7 (PARK7/DJ1) (Q99497 whole entry, looked up, the tested form may be a part): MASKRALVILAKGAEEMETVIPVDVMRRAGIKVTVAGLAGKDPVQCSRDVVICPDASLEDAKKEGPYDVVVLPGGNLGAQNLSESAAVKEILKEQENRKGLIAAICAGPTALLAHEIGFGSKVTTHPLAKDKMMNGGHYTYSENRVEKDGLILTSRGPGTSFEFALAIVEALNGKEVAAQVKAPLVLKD
In short: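 Fluorescence-polarization probe displacement (JYQ-107, 20 nM final, 2 h) after 2 h preincubation of PARK7 (0.2 μM final) with each fragment at 100 μM final. Read-out ex/em 480/520 nm; remaining activity derived from FP signal loss relative to reference controls.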
With `CN(C(=O)CCl)C1CCCCC1` the Inhibition % was 92.5%. `Cc1nn(-c2ccccc2)c(C)c1C=C(C#N)C(=O)O` gave an Inhibition % of 6.36%. `C=C(Cl)CSc1nc2ccsc2c(=O)n1C` was tested, and the Inhibition % was 13.1%. `O=S(=O)(F)c1ccc(Br)cc1` was tested, and the Inhibition % was 13.2%. For `CCOC(=O)c1ccc(NC(=O)CCl)cc1`, the Inhibition % was 56.5%. Work on `COc1ccc(NCCS(=O)(=O)F)cc1.Cl` yielded an Inhibition % of 44.4%. In the case of `NS(=O)(=O)c1ccc2c(c1)CCN2C(=O)CCl`, the Inhibition % is reported as 83.1%. `COc1ccc(CN(C(=O)CCl)C2CC2)cc1` showed an Inhibition % of 15.6%. For `CSc1ccc(NC(=O)CCl)cc1`, the Inhibition % was 86%. Molecule `Cc1cc(C(=O)CCl)c(C)n1-c1nccs1` has an Inhibition % of 4.37%. Work on `C=CC(=O)N1CCC(c2nccn2C)C1` (stereo not shown) yielded an Inhibition % of 5.02%. Molecule `C=CC(=O)N1CCN(C(=O)c2cccc(Cl)c2)CC1` has an Inhibition % of 4.01%. `Cc1ccc(C)c(Sc2ccc(NC(=O)CCl)cc2)c1` showed an Inhibition % of 37%. `O=C1OCCC1Sc1ncnc2ccccc12` (stereo not shown) showed an Inhibition % of 54.5%. For `O=C(OCc1ccccc1)N1CCCCC1CS(=O)(=O)F` (stereo not shown), the Inhibition % was 16%. In the case of `Cc1csc(NC(=O)CS)n1`, the Inhibition % is reported as 71.5%. Molecule `C=CC(=O)N1C[C@H](F)C[C@H]1C(N)=O` has an Inhibition % of 11.6%. Molecule `CN(CCc1nccs1)C(=O)c1cccnc1S` has an Inhibition % of 5.89%. Molecule `Cc1ccc(S(=O)(=O)F)nn1` has an Inhibition % of 65.4%. Molecule `CC1(C)OB(c2ccnc3c(O)cccc23)OC1(C)C` has an Inhibition % of 22.4%. With `C=CC(=O)N(C)C1C(C)CCCC1C` (stereo not shown) the Inhibition % was 5.45%. `Cc1nc(S)c(C#N)c(C)c1C` was tested, and the Inhibition % was 3.15%. For `C=CC(=O)N(C)CC(=O)Nc1csc(C)n1`, the Inhibition % was 7.47%. In the case of `O=C(Nc1ccc(Cl)cc1)N1CCCCC1C1OCCO1` (stereo not shown), the Inhibition % is reported as 5.3%. `CC(C)(C)OC(=O)N1CCC(B2OC(C)(C)C(C)(C)O2)C1` (stereo not shown) gave an Inhibition % of 1.29%. `O=C1OCCC1Sc1nnc(C2CCCCC2)o1` (stereo not shown) gave an Inhibition % of 66.7%. In the case of `CC(NC(=O)CCl)c1cccs1` (stereo not shown), the Inhibition % is reported as 9.37%. `Cc1nc(C2CC2)nc(S)c1C#N` gave an Inhibition % of 2.7%. `C=CC(=O)NC1CC(C(C)(C)C)C1` (stereo not shown) showed an Inhibition % of 14%. For `C=CC(=O)N1CC(Cc2cccs2)C1`, the Inhibition % was 12.5%. `CN(CC(=O)Nc1ccc(F)cc1)C(=O)CCl` was tested, and the Inhibition % was 94.2%. `O=c1[nH]nc(-c2ccc(F)cc2)o1` gave an Inhibition % of 6.22%. `CN(C)C(=O)c1ccc(B2OC(C)(C)C(C)(C)O2)c(Cl)c1` was tested, and the Inhibition % was 2.75%. For `O=C(Oc1ccccc1)N1CC(O)C1`, the Inhibition % was 29%.
